Assay outcomes deposited in PubChem by The Scripps Research Institute Molecular Screening Center.
In the library only some 4.5% were active in any assay of this set; here they are far more common.
DAX1 inh-1 – DAX1 (NR0B1) inhibition, primary screen. HEK293T StAR-luciferase reporter, SF-1/DAX-1 repression relief. inhibition, % at 6.8 µM. actives 1.1% (n = 370,000). AID 652010;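 active = inhibition above the mean over all tested compounds plus 3 SD, cut at about 3.6% in these data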;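 also: 0% = DAX-1 cells with DMSO and 100% = cells lacking DAX-1 with DMSO; higher inhibition means more luminescence from relief of DAX-1 repression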
FXN GAA850 act – increases GAA850 frataxin promoter reporter activity | HEK293 lucGAA850 FXN promoter luciferase reporter, 24 h; percent of 10 µM SAHA response | activation, % at 6 µM | actives 0.56% (n = 360,000);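 active = activation above the average of all compounds screened plus 3 SD, cutoff fixed separately per campaign, cut at about 7.5% in these data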;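 also: 0% = DMSO wells and 100% = 10 µM SAHA wells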
ssDAF-12 act – activators of S. stercoralis DAF-12 nuclear receptor | HEK293 ssDAF-12/GRIP1 lit1-tk-luc reporter, luminescence; % of 3 µM dafachronic acid response | activation, % at 6.8 µM | actives 1% (n = 370,000) | AID 652126;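 active = activation above the mean over all tested compounds plus 3 SD, cut at about 0.9% in these data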;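 also: 0% = DMSO-only wells and 100% = 3 µM delta7-dafachronic acid wells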
hcDAF12 agonist – activates DAF-12 receptor from parasite H. contortus; AID 652067; HEK293 hcDAF-12 lit1-tk-luc reporter, luminescence; 0% DMSO, 100% Δ7-dafachronic acid; actives 1.4% (n = 370,000); activation, % at 6.8 µM;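 active = activation above the mean of all tested compounds plus 3 SD, cut at about 5.5% in these data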;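 also: 100% = response to 3 µM Δ7-dafachronic acid high control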
hgDAF-12 ag – activates the H. glycines DAF-12 receptor ligand-binding domain; HEK293 GAL4-hgDAF12 UAS-luciferase reporter, agonist luminescence; normalized to butyrate control; activation, % at 6.8 µM; actives 1.8% (n = 370,000); AID 687014;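 active = activation above a cutoff set at the mean of all screened compounds plus 3 SD, cut at about 10% in these data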;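 also: 0% = DMSO wells and 100% = sodium butyrate wells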
DAX1 inh-2 – NR0B1 (DAX1) inhibition | P51843 | HEK293 Gal4-DAX1 luciferase reporter, luminescence | inhibition, % at 6.75 µM | actives 0.99% (n = 340,000) | AID 504766;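 active = inhibition above the mean over all tested compounds plus 3 SD, cut at about 4.2% in these data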;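 also: 0% = DAX1-transfected cells with DMSO and 100% = empty-vector control cells with DMSO; inhibition shows as a rise in luminescence from relieved DAX1 repression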
Target sequence (P51843 207-470 limits assumed): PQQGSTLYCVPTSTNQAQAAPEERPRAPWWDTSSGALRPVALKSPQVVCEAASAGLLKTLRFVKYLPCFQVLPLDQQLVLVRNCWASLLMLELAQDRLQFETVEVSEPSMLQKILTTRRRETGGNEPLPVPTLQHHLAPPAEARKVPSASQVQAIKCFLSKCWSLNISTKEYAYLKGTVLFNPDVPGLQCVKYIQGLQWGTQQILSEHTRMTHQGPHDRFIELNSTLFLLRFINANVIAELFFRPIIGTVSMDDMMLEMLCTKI
hgDAF12 conf – hgDAF-12 agonism, confirmation assay; activation, % at 6.8 µM; HEK293 GAL4-hgDAF12 luciferase reporter, agonist mode; percent of butyrate response; actives 80% (n = 3,300); shares compounds with hgDAF-12 ag;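 active = mean activation over triplicate wells above the hit cutoff derived from the earlier primary screen, cut at about 11% in these data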;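 also: 0% = DMSO low control and 100% = 2 mM sodium butyrate high control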
LXR ag 2 – LXR-beta agonism as DAF-12 counter-screen; shares compounds with hgDAF-12 ag; HEK293 Gal4-LXR luciferase reporter, 24 h; activation, % at 6.8 µM; 3,300 tested, under 10 active; AID 743051;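 active = mean activation of the triplicate above a set limit carried over from the primary screen, none filed active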
The depositor's hits bear a star; . = no result given.

SMILES	DAX1 inh-1	FXN GAA850 act	ssDAF-12 act	hcDAF12 agonist	hgDAF-12 ag	DAX1 inh-2	hgDAF12 conf	LXR ag 2
Nc1ccccc1N=Cc1ccc(-c2cccc(Cl)c2)o1	2	2	1.3*	3	22*	3	15*	0
O=C(/C=C/c1cccc(F)c1)Nc1nccs1	3	1	0	5	15*	2	15*	1
COc1ccc(-c2nc3c(s2)CN(S(C)(=O)=O)CC3)cc1OC	0	3	-1	1	1	2	.	.
Cc1ccccc1-n1c(C)nnc1SCc1nc2ccccc2s1	3	5	0	5	10	1	.	.
CCOC(=O)N1CCN(C(=O)C[C@H]2C[C@@]3(C(=O)OC)C(=C[C@H](C(C)C)O[C@@H]3C3CC3)N(Cc3cccc4ccccc34)C2=O)CC1	-1	.	-1	-3	-5	.	.	.
COc1ccc(C(=O)N2CCC(C)(C(=O)NS(=O)(=O)C3CC3)C2)c(OC)c1 (configuration not stated)	0	-1	-1	-1	1	.	.	.
O=C(Nc1ccc2ccccc2c1)C1CC2CCC1C2 (configuration not stated)	.	.	0	3	15*	.	12*	1
CCS(=O)(=O)N1Cc2ccccc2CC1C(=O)Nc1cccc(OC)c1 (configuration not stated)	0	3	0	3	14*	1	4	0
COc1ccccc1CCNC(=O)c1ccccc1SCC(=O)N1CCCC1	-1	2	-2	-1	0	0	.	.
CCOC(=O)COc1ccccc1C(=O)c1cnn(-c2ccccc2)c1	0	4	0	4	14*	0	5	0
O=C(N/N=C/c1ccc(Br)o1)c1ccc2c(c1)OCCO2	2	3	0	3	16*	1	11*	1
Cc1ccc(-c2cc(C(=O)N3CCCCCC3)no2)cc1	3	4	1.3*	5	14*	0	21*	1
COc1ccc(S[C@]2(C(=O)N3CCN(c4ncccn4)CC3)CC(=O)N(c3ccc(C#N)cc3)[C@@H]2c2ccc(OC)cc2)cc1	-1	.	-2	-3	-5	.	.	.
O=C1C(Cl)=C(N2CCCCCC2)C(=O)N1c1ccccc1	-1	2	-2	-2	0	1	.	.
COc1ccc(C(c2ccc(OC)cc2)N2CCN(C(=O)c3noc(C)c3[N+](=O)[O-])CC2)cc1	.	.	-1	-1	-3	.	.	.
Cc1nn(-c2ccc(F)cc2)c(Cl)c1/C=N/NC(=O)c1cccs1	2	4	0	0	15*	2	6	0
CC(=O)O[C@@H]1C=C[C@@H](C#Cc2ccc(C(C)(C)C)cc2)O[C@@H]1COC(=O)Nc1ccccc1	-2	.	-2	-3	0	.	.	.
COc1cccc2c1C(=O)O/C2=C/c1ccc2c(c1)OCO2	4	6	1.2*	5	16*	4	14*	1
Cc1ccc(NC(=S)NNC(=O)c2nn(C)c(C)c2Cl)cc1	3	6	0	3	16*	6.5*	10	0
O=C(/C=C/c1cccs1)c1ccc(NC(=O)c2ccccc2F)cc1	1	2	-2	0	2	-1	.	.
COc1cccc2cc(-c3nc(-c4cccs4)cs3)c(=O)oc12	3	3	0	4	9	1	.	.
CC(CCOC1=NS(=O)(=O)c2ccccc21)NC(=O)C(=O)Nc1ccccc1 (configuration not stated)	0	2	0	0	5	3	.	.
Cc1csc(NC(=O)Nc2cccc(Cl)c2)n1	2	6	0	4	17*	1	14*	1
COC(=O)C1=C(C)N(Cc2ccccc2C(F)(F)F)C(=NCc2ccccc2)NC1c1cccc(F)c1 (configuration not stated)	0	.	-1	1	-1	.	.	.
CC(C)OC(=O)CSc1nc2cc3c(cc2cc1C#N)OCO3	-1	5	-1	-2	3	1	.	.
SMILES	DAX1 inh-1	FXN GAA850 act	ssDAF-12 act	hcDAF12 agonist	hgDAF-12 ag	DAX1 inh-2	hgDAF12 conf	LXR ag 2
CNc1cncc(-c2ccc(CN(C)C)cc2)n1	4.0*	3	-1	2	16*	.	9	0
C=CCN1C(C(=O)OC)CN(Cc2cn(CCC3OCCO3)nn2)CCS1(=O)=O (configuration not stated)	1	.	-1	-1	1	.	.	.
CCCNC(=O)c1ccccc1NC(=O)c1ccccc1N(C)S(C)(=O)=O	0	0	-1	-1	1	0	.	.
Fc1ccc2nc(Nc3ccccc3)sc2c1	3	6	-1	4	19*	2	14*	1
COC(=O)C/C=C/[C@@H](C)[C@H](NC(=O)OCC(Cl)(Cl)Cl)c1ccc(-c2ccccc2)cc1	-1	.	-2	-2	1	.	.	.
CC(Sc1nnc2ccccn12)C(=O)Nc1ccc2c(c1)OCO2 (configuration not stated)	0	2	-1	0	0	0	.	.
CC1SC(C)C(=O)N(CC(=O)Nc2ccc3c(c2)OCO3)C1=O (configuration not stated)	-2	-1	-1	0	14*	1	3	0
COc1cc(/C=C/C(=O)NC(=O)c2ccccc2O)ccc1OC(C)=O	2	0	0	5	15*	3	6	0
O=c1c(Br)c(N2CCOCC2)cnn1-c1ccccc1	2	3	-1	3	3	2	.	.
CCCCCCCCNS(=O)(=O)/C=C/c1ccccc1CNC(=O)OC(C)(C)C	0	.	-1	-3	7	.	.	.
CCCCCCCCN1C(=O)[C@@H](CC(=O)NCCCC)C[C@@]2(C(=O)OC)C1=C[C@H](COCc1ccccc1)O[C@@H]2C	-1	.	-1	-1	0	.	.	.
COc1ccc(N/C=C/C(=O)c2ccc(Cl)cc2)cc1	4	5	1	3	13*	1	16*	1
CN1CCN(/C=N/c2sc3c(c2C#N)CCCCC3)CC1	1	4	1	6.4*	19*	6.8*	19*	1
Cc1cc(C)c(C(=O)CSc2nnc(N)s2)cc1C	1	1	-2	0	2	-1	.	.
O=C(c1ccc(Cl)s1)N1CCc2ccccc21	2	4	1.5*	6.4*	15*	3	18*	0
Cc1csc(NC(=O)CSc2nsc(SCC(=O)Nc3nc(C)cs3)c2C#N)n1	3	0	0	4	18*	2	15*	1
C=CCNc1nc(NCc2ccc(N(C)C)cc2)c2sc(-c3ccccc3)cc2n1	4.5*	3	0	2	15*	.	10	0
COc1ccccc1/C=C/C(=O)Nc1ccc2c(c1)OCCO2	3	-3	0	5	17*	-2	18*	1
